From PubChem BioAssay AID1159580 (chemical genetic matrix, 2015)
Among all 5,500 compounds or so, about 2,000 (36%) were called active. About 18% were inconclusive and are not listed. Rule as the data show it: active = normalized growth mostly below about 0.91 (no sharp cut-off); inconclusive = no clear call, values can overlap the other calls; inactive = mostly above about 0.92. This is one part of the list.

Assay: chemical genetic growth profiling, strain panel (AID 1159580);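 also: tested at 20 µM; growth read once vehicle control cultures reached saturation at 30 °C; 1 = growth at the plate median or of vehicle wells; lower values mean less growth of the strain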
Conditions: S. cerevisiae deletion strains, growth OD
[1] = locus YDL101C, strain DUN1, active compounds read low
[2] = locus YHR030C, strain SLT2, active compounds read low

Measured: normalized growth

Cc1ccc(-c2csc(-c3ccncc3)n2)cc1
inactive: locus YBL105C, strain PKC1, active compounds read low 0.928 | locus YBR135W, strain CKS1, active compounds read low 0.903 | locus YBR136W, strain MEC1, active compounds read low 0.912 | locus YBR160W, strain CDC28, active compounds read low 0.909 | locus YDL017W, strain CDC7, active compounds read low 0.922 | locus YDL028C, strain MPS1, active compounds read low 0.898 | locus YDL108W, strain KIN28, active compounds read low 0.914 | locus YDL214C, strain PRR2, active compounds read low 0.781 | locus YDR052C, strain DBF4, active compounds read low 0.938 | locus YDR054C, strain cdc34, active compounds read low 0.879 | locus YDR226W, strain ADK1, active compounds read low 0.905 | locus YFL009W, strain cdc4, active compounds read low 0.89 | locus YFL029C, strain CAK1, active compounds read low 0.89 | locus YFR003C, strain YPI1, active compounds read low 0.921 | locus YFR019W, strain FAB1, active compounds read low 0.859 | locus YGR040W, strain KSS1, active compounds read low 0.718 | locus YGR052W, strain FMP48, active compounds read low 0.717 | locus YHR079C, strain IRE1, active compounds read low 0.674 | locus YHR082C, strain KSP1, active compounds read low 0.747 | locus YHR205W, strain SCH9, active compounds read low 0.72 | locus YIL147C, strain SLN1, active compounds read low 0.915 | locus YJL128C, strain PBS2, active compounds read low 0.919 | locus YJL157C, strain FAR1, active compounds read low 0.764 | locus YJR016C, strain ILV3, active compounds read low 0.922 | locus YJR066W, strain TOR1 (second series), active compounds read low 0.753 | locus YJR066W, strain TOR1, active compounds read low 0.53 | locus YKL048C, strain ELM1, active compounds read low 0.928 | locus YKL067W, strain YNK1, active compounds read low 0.758 | locus YKL101W, strain HSL1, active compounds read low 0.872 | locus YKL203C, strain TOR2, active compounds read low 0.782 | locus YLR133W, strain CKI1, active compounds read low 0.837 | locus YLR403W, strain SFP1, active compounds read low 0.706 | locus YML070W, strain DAK1, active compounds read low 0.788 | locus YMR001C, strain CDC5, active compounds read low 0.91 | locus YMR205C, strain PFK2 (second series), active compounds read low 0.771 | locus YNL006W, strain LST8, active compounds read low 0.925 | locus YNL020C, strain ARK1, active compounds read low 0.842 | locus YNL161W, strain CBK1, active compounds read low 0.909 | locus YNL183C, strain NPR1, active compounds read low 0.672 | locus YNL207W, strain RIO2, active compounds read low 0.905 | locus YNL222W, strain SSU72, active compounds read low 0.897 | locus YNL307C, strain MCK1 (second series), active compounds read low 0.773 | locus YOL136C, strain PFK27, active compounds read low 0.814 | locus YOR061W, strain CKA2, active compounds read low 0.89 | locus YOR119C, strain RIO1, active compounds read low 0.719 | locus YOR231W, strain MKK1, active compounds read low 0.691 | locus YOR329C, strain SCD5, active compounds read low 0.92 | locus YPL153C, strain RAD53, active compounds read low 0.688 | locus YPL209C, strain IPL1, active compounds read low 0.913 | locus YPR025C, strain CCL1, active compounds read low 0.914 | locus YPR106W, strain ISR1, active compounds read low 0.924 | locus YPR111W, strain DBF20, active compounds read low 0.902 | strain NNK1, active compounds read low 0.911
active: locus YAR019C, strain CDC15, active compounds read low 0.888 | [1] 0.912 | locus YDL132W, strain cdc53, active compounds read low 0.891 | locus YDR477W, strain SNF1, active compounds read low 0.68 | locus YER123W, strain YCK3, active compounds read low 0.615 | locus YER133W, strain GLC7, active compounds read low 0.661 | locus YFR028C, strain CDC14, active compounds read low 0.89 | locus YGR092W, strain DBF2, active compounds read low 0.441 | [2] 0.423 | locus YJL095W, strain BCK1, active compounds read low 0.374 | locus YKL193C, strain SDS22, active compounds read low 0.879 | locus YLR113W, strain HOG1, active compounds read low 0.653 | locus YMR277W, strain FCP1, active compounds read low 0.865 | locus YOL078W, strain AVO1, active compounds read low 0.866 | locus YPL031C, strain PHO85, active compounds read low 0.649 | locus YPL204W, strain HRR25, active compounds read low 0.618 | locus YPL256C, strain CLN2, active compounds read low 0.697 | strain TSCII, active compounds read low 0.873

c1ccc(-c2csc(-c3ccncc3)n2)cc1
active: locus YAL013W, strain DEP1, active compounds read low 0.916 | [2] 0.22 | locus YKL190W, strain CNB1, active compounds read low 0.894 | locus YLR039C, strain RIC1, active compounds read low 0.371 | locus YLR085C, strain ARP6, active compounds read low 0.535 | locus YLR262C, strain YPT6, active compounds read low 0.384 | locus YML094W, strain GIM5, active compounds read low 0.814 | locus YNL298W, strain CLA4 (second series), active compounds read low 0.829 | locus YOL006C, strain TOP1, active compounds read low 0.379 | locus YPL241C, strain CIN2, active compounds read low 0.8 | locus YPR135W, strain CTF4, active compounds read low 0.515
inactive: locus YBR229C, strain ROT2, active compounds read low 0.979 | locus YCL061C, strain MRC1, active compounds read low 0.944 | [1] 0.967 | locus YDR150W, strain NUM1, active compounds read low 0.934 | locus YEL061C, strain CIN8, active compounds read low 0.914 | locus YGR078C, strain PAC10, active compounds read low 0.974 | locus YGR229C, strain SMI1, active compounds read low 0.958 | locus YHR087W, strain rtc3, active compounds read low 0.981 | locus YJL187C, strain SWE1, active compounds read low 1.03 | locus YJR043C, strain POL32, active compounds read low 0.974 | locus YJR075W, strain HOC1, active compounds read low 0.987 | locus YLR058C, strain SHM2 (second series), active compounds read low 0.972 | locus YMR219W, strain ESC1, active compounds read low 0.971 | locus YMR263W, strain SAP30, active compounds read low 0.946 | locus YMR307W, strain GAS1, active compounds read low 0.737 | locus YNL128W, strain TEP1, active compounds read low 0.937 | locus YNL153C, strain GIM3, active compounds read low 0.964 | locus YNL322C, strain KRE1, active compounds read low 0.989 | locus YNR030W, strain Alg12, active compounds read low 0.901 | locus YPL055C, strain LGE1, active compounds read low 0.832
